In all, about 2,000 compounds went through this assay and about 80 (4%) were called active.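 Rule for the calls: active = aptamer displacement above 40%, near three times the noise of non-fluorescent compounds, on plates passing quality checks; inactive = the rest.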 The list is a sample of the results.
biological target: Beta-adrenergic receptor kinase 1 (Homo sapiens) (UniProt P25098); assay: RNA aptamer-GRK2 binding blockers – biochemical, cherry pick 1, bead flow cytometry, confirmation (AID 504451); conditions: bead-bound GRK2, FAM-aptamer displacement, at 10 µM, active compounds read high;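 note: negative values mostly reflect intrinsic compound fluorescence rather than true enhancement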
Sequence (P25098 whole entry, looked up): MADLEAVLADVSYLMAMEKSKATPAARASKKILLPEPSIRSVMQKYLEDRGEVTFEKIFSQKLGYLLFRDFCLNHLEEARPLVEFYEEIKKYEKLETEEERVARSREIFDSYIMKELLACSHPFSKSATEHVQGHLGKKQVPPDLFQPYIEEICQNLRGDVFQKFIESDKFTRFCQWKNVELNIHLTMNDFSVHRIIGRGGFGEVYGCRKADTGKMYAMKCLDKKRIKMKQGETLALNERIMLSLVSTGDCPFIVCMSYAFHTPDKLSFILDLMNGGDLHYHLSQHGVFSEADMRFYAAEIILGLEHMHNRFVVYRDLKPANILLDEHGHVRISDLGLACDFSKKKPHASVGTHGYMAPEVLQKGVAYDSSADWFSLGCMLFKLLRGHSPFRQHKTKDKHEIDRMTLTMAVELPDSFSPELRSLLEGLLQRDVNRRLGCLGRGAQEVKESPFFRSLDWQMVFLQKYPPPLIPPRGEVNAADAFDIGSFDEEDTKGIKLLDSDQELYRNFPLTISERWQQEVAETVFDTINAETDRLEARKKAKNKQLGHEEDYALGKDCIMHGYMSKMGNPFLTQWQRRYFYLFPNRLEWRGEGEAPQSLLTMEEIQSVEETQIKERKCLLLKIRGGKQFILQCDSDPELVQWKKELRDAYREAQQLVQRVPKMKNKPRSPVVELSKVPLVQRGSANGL

Aptamer displacement, inactive:
CC(C)CN(C(=O)c1cccc(S(=O)(=O)N2CCCCC2)c1)C1CCS(=O)(=O)C1 (centres undefined) 0.16%
COc1cc(C(=O)OCC(=O)N(CC(C)C)C2CCS(=O)(=O)C2)ccc1OCC(C)C (centres undefined) -1.87%
CN/C(=C\[N+](=O)[O-])NCCSCc1csc(CN(C)C)n1 1.33%
COc1ccc(Cl)cc1NC(=O)CCS(=O)(=O)c1cc2c(cc1C)NC(=O)CO2 1.91%
O=C(NC(=O)c1cc(OCC(F)(F)F)ccc1OCC(F)(F)F)Nc1ccccc1 2.33%
CN(CC(=O)Nc1ccc(N2CCOCC2)cc1)CC(=O)Nc1ccccc1[N+](=O)[O-] -1.83%
Cc1cccc(NC(=O)C2CCCN(C(=O)NCc3ccccc3)C2)c1C (centres undefined) -2.02%
CSc1ccc(/C=C2\NC(=O)NC2=O)cc1 -11.5%
Cc1ccccc1-c1nnn(CC(=O)c2ccc(S(=O)(=O)N3CCCC3)cc2)n1 -1.24%
Cc1ccc(S(=O)(=O)CCC(=O)Nc2nnc(CC(C)C)s2)cc1 2.47%
COC(=O)c1ccc(C)c(NC(=O)C2CC(=O)N(C3CCCC(C)C3C)C2)c1 (centres undefined) -1.41%
O=C(Nc1ccc(-c2nnc(-c3ccccc3)o2)cc1)c1ccc(Br)o1 0.23%
O=C(NNc1ncnc2c1cnn2-c1ccccc1)c1ccco1 -5.21%
O=C(NCc1ccccc1Cl)c1ccc2c(=O)n(CC3CCCO3)c(=S)[nH]c2c1 (centres undefined) -1.07%
O=C(Nc1nnc(-c2ccccc2)o1)c1cccc(S(=O)(=O)N2CCOCC2)c1 -3.8%
Cc1cc2cc(CNC(=O)c3cccs3)ccc2[nH]1 11.7%
CSc1nc2ccccc2c(=O)n1Cc1ccc(F)cc1 1.65%
O=C(NCc1ccccc1)c1cccc(NC(=O)C2CCCCC2)c1 0.14%
CNS(=O)(=O)c1cccc(C(=O)NCC2CCCCC2)c1 3.13%
CCOC(=O)c1sc2nc(CSc3ccccc3)[nH]c(=O)c2c1C -0.46%
COc1ccc(NC(=O)CN(C)C(=O)c2cc(-c3ccc(C)o3)nc3ccccc23)cc1 1.02%
Cc1cc(C(=O)NC2CCN(Cc3ccccc3)CC2)n[nH]1 -6.63%
Nc1ccc2nc3c(=O)[nH]c(=S)[nH]c3nc2c1 33%
CCCc1nc2ccccc2c(=O)n1NC(=O)c1c(O)c2ccccc2[nH]c1=O -0.69%
